# Data as given in ChEMBL document CHEMBL3988442, “University of Dundee, Small-Polar-MMV Screening Library” (2021).
# Hit rate of the full screen: of about 48,000 compounds, about 13,000 (27%) showed an effect of 50% or more. Some of the results follow.
# Test system: Wolbachia pipientis
# Assay: Anti-Wolbachia Cell-Based Screen
# Assay type: functional
# Parameters: scale not given: in the data most compounds retested in dose-response had high values
# Conditions: 5 µM
row,Structure (SMILES),Percent Effect
1,COc1ccc2c(C)c(C(=O)NC3CCOCC3)oc2c1,-11.52%
2,CCOc1ccc(C(F)(F)F)cc1NCc1nc(C)c(C)o1,-3.649%
3,Fc1ccc(F)c(CN2CCC(c3n[nH]c4ncccc34)CC2)c1.O=C(O)CC(O)(CC(=O)O)C(=O)O,96.71%
4,Cc1nn2c(N3CCC(C(N)=O)CC3)cc(-c3ccccc3)nc2c1C,0.08495%
5,O=C(NCCc1csc(-c2cnccn2)n1)c1cnn[nH]1,-5.851%
6,CC1(C)CN=C(N2CCN(CCCN3CCOCC3)CC2)S1,99.8%
7,CS(=O)(=O)NCCN1CCOC2(CCc3ccccc32)C1 (centres undefined),9.722%
8,O=C(NC[C@@H]1CCCO1)c1cccnc1N1CCCC1c1ccccc1 (some centres undefined),120.1%
9,COCCOCC(=O)NC(C#N)c1cc(Cl)cc(Cl)c1 (centres undefined),-3.504%
10,Cc1cncc(CN2C[C@@H](O)[C@H](Oc3ccccc3)C2)c1,132.9%
11,Cc1noc([C@@H]2C[C@H]3CN(Cc4ccc5c(c4)OCO5)C[C@H]3O2)n1.O=C(O)C(F)(F)F,-40.6%
12,N#CCCN(C(=O)CN1CCCC1C1CCCCC1)c1ccccc1 (centres undefined),-8.996%
13,CCC(CC)NC(=O)c1cncc(Br)c1,15.73%
14,CC(NC(=O)Cc1cccs1)c1nnc2n1CCC2 (centres undefined),95.59%
15,CC(C)n1ccnc1C1CCN(C(=O)c2ccccc2)CC1,1.199%
16,Cc1[nH]ccc1C(=O)N1CCCC(c2ccc(C(=O)O)cc2)C1 (centres undefined),104%
17,CC(Cn1cccn1)NC(=O)NCCN1CCCCCC1=O (centres undefined),-10.88%
18,CCc1cc(O)n2nc(C3CCN(C(=O)c4cccnc4)CC3)cc2n1,97.39%
19,Cc1cc(C)n(CC2CCCCN2CCCS(=O)(=O)N(C)C)n1 (centres undefined),4.04%
20,CNc1cc(CCNS(=O)(=O)c2ccccc2)nc(-c2ccccn2)n1,105%
21,CNC(=O)[C@H]1C[C@@H]2CN(C(=O)c3cnc(C)cn3)C[C@@H]2N1C,18.09%
22,O=C(O)c1ccc2c(CN3CCCC3)c[nH]c2c1,-9.8%

row,Structure (SMILES),Percent Effect
1,CC(C(=O)NC1(C#N)CCCCC1)N1CCc2c(ncn2C)C1 (centres undefined),-1.256%
2,CC(=O)N1CCC(NC(=O)Cc2csc(C(C)(C)C)n2)CC1,-8.702%
3,O=C(NCC1CCS(=O)(=O)C1)c1sccc1-c1ccc(F)cc1 (centres undefined),-6.4%
4,C[C@H]1C[C@H]2CN(C(=O)c3ccncn3)CC[C@H]2O1,2.98%
5,CCN(CC(=O)NC(C)C)C(=O)c1csc(Cc2ccccc2)n1,-19.99%
6,CN(C)CCCn1ccnc1C1CCN(C(=O)Cc2cccnc2)CC1,-18.68%
7,Cc1cn(Cc2nc(CC(C)C)nn2-c2ccccn2)c(=O)[nH]c1=O,5.875%
8,COCc1ncn2c1CN(S(=O)(=O)c1cccs1)CCC2,-6.89%
9,CCN(Cc1ccccc1C)S(C)(=O)=O,-4.247%
10,Cn1cc(CN2CCC(F)(F)C3(CCN(c4cccc(F)c4)C3)C2)cn1 (centres undefined),120.4%
11,FC1(F)CCN(Cc2ccncc2)CC12CCN(c1cccnc1)C2.O=C(O)C(F)(F)F.O=C(O)C(F)(F)F.O=C(O)C(F)(F)F (centres undefined),90.74%
12,Cc1cnccc1-n1nc(C(C)C)nc1CS(C)(=O)=O,-11.94%
13,c1ccc(Cn2cccn2)c(CN2CCC3(CCCNC3)C2)c1 (centres undefined),-20.95%
14,O=C(NCc1cc(=O)n2c(n1)CN(CC1CCOC1)CCC2)C1CC1.O=C(O)C(F)(F)F (centres undefined),-7.493%
15,Cc1ccc(N2CC[C@H]3OCC[C@@]3(C(=O)N(C)C)C2)nn1,116.6%
16,COCC1c2nnn(CC3CC3)c2CCN1C(=O)c1cccc(F)c1 (centres undefined),-7.214%
17,CCC(=O)NCC(=O)NC(Cc1ccccc1)c1sccc1C (centres undefined),6.747%
18,CCNc1ncc(C(=O)N[C@@H](C)[C@H](O)c2ccccc2)cn1,-5.841%
19,CCCc1nnc(NC2CCN(C3CCOCC3)CC2)o1,-6.121%
20,Cc1sc(Br)cc1S(=O)(=O)NCCCN.Cl,-10.31%
21,CCO[C@H]1CC[C@H]2[C@@H]1OCCN2C(=O)COc1ccccc1,94.92%
22,COc1ccc(OC)c(C(=O)N(C)Cc2nnc3ccccn23)c1,126.3%

row,Structure (SMILES),Percent Effect
1,CCOC(=O)CC1CCCCN1C(=O)c1cc(=O)[nH]c(=O)[nH]1 (centres undefined),3.722%
2,CCNC(=O)N1CCC(NC(=O)NCCc2cccc(C)c2)C1 (centres undefined),-4.75%
3,CC(C)NC(=O)NCCCc1cc(N)n(-c2ccccc2)n1,-14.76%
4,Cc1cccc(C(=O)N(C)CC(=O)N2CCCC2)c1C,11.26%
5,CC(C)(C)S(=O)(=O)CCNC1CSCCc2ccccc21 (centres undefined),8.355%
6,COc1cc(CNC2CCN(c3ccccc3)C2)cc(OC)c1OC (centres undefined),0.4794%
7,CCOc1c(Cl)cccc1NS(=O)(=O)c1cc(C)c(C(=O)O)s1,-12.6%
8,Cc1cncc(C2CCN(C(=O)c3ccc(-n4cccn4)nc3)CC2)n1,157.3%
9,COc1ccc(C(=O)Nc2c(C)nn(C(C)C)c2C)cc1,14.16%
10,O=C(O)C(F)(F)F.O=C(O)C(F)(F)F.c1cncc(COCc2nnc3n2CCN(Cc2ccco2)C3)c1,-13.62%
11,Cc1csc(CN2CCC[C@]3(C[C@H](OCC4CC4)CO3)C2)n1,94.91%
12,CCCc1nccn1-c1cccc(CN2CCCC2)c1,-15.07%
13,Cc1cc(C2CCCN2C(=O)c2cc3c(s2)CCC3)on1 (centres undefined),4.731%
14,CCc1nccn1C1CCCN(C(=O)c2csc(C3CC3)n2)C1 (centres undefined),96.06%
15,CCN(C(C)=O)C1CCN(c2nccc(C3CCCC3)n2)C1 (centres undefined),3.77%
16,CCOC(=O)c1n[nH]cc1CN1CCOC(Cc2ccc(F)cc2)C1 (centres undefined),-1.908%
17,CC(=O)N1CCN(C(=O)C(C)n2cncn2)CC1 (centres undefined),5.614%
18,O=C(NC[C@H]1OC[C@@H](NC2CCC(F)(F)CC2)[C@@H]1O)C1CCCC1,8.921%
19,COc1ccc(-c2ccnc3nc(N4CCCCC4)[nH]c(=O)c23)cc1,107.2%
20,Cc1ccc(S(=O)(=O)NC[C@H]2OC[C@@H](NCc3ccccn3)[C@@H]2O)cc1,0.9418%
